From PubChem BioAssay AID485364 (National Center for Advancing Translational Sciences (NCATS), 2010) come the findings set out here.

Molecules are shown by their SMILES. Hit rate of the full screen: of about 360,000 compounds, about 11,000 (3.1%) were called active. Where a call stands in place of a potency, no number is given. Not shown: some 4% with an inconclusive outcome. Calls come from the whole dose curve; as a rule, active = well fitted inhibition curve with a large enough effect; inconclusive = small, poorly fitted or top-dose-only effect; inactive = no such curve, though single readings can be large or run the other way. The full list was thinned out, with actives kept by preference.
Potency is the fitted concentration of half-maximal effect.

The experiment concerns the target Schistosoma mansoni thioredoxin glutathione reductase (TGR) (UniProt Q962Y6). The experiment is described as follows: qHTS Assay for the Inhibitors of Schistosoma Mansoni Peroxiredoxins. Note: nearly all actives have a fitted effect of over 60% in size. The settings on record: purified TGR, DTNB reduction, TNB absorbance 405 nm; series mostly up to 114 µM. Put shortly: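 First, TGR (20 nM dispensed) and NADPH were mixed with compound. Second, a 15 min room-temperature incubation followed. Third, further NADPH and then DTNB were added to start the reaction. Finally, TNB absorbance was monitored kinetically.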
`CC(=O)c1ccc(N2CCN(c3nc4c(S(=O)(=O)c5ccccc5)nnn4c4ccc(Cl)cc34)CC2)cc1`: the Potency result was “inactive”.

Consider `CC(C)CN1CCN(Cc2ccccc2C(F)(F)F)CC1CCO` (stereo unspecified), for which the Potency entry was “inactive”.

With `CCN(C(=O)Cn1c(=O)nc(-c2ccccc2)c2cc(Cl)ccc21)c1cccc(C)c1`, the Potency entry was “inactive”.

With `CCn1c(O)c2ccc(C(=O)N=NC(=O)c3cccnc3)cc2c1O`, the Potency was 100 µM (active).

For `Cc1ccc(CC2CC(=O)N(c3ccc4c(c3)OCCO4)C2=O)cc1` (stereo unspecified), the Potency result was “inactive”.

Regarding `COc1cc(C(=O)NCC(c2ccc(Cl)cc2)N2CCOCC2)cc(OC)c1OC` (stereo unspecified), the Potency result is “inactive”.

Take `Cc1csc2nc(COC(=O)c3ccc(NC(=O)COc4ccccc4F)cc3)cc(=O)n12`: the Potency entry was “inactive”.

`CCCCSc1ncnc2c1sc1nc(N3CCOCC3)c3c(c12)CCCC3`: the Potency entry was “inactive”.

Turning to `COc1ccc(NC(=O)CSc2nc3ncccc3[nH]2)c(OC)c1`, the Potency result was “inactive”.

As to `Cc1ccc(CSCC(N)C(=O)O)cc1` (stereo unspecified), the Potency is 28.2 µM (active).

Take `Cc1ccc2nc(SCC(=O)N3CCN(c4ccccc4)CC3)nc(=O)n2c1`: the Potency is 50.1 µM (active).

Regarding `Cc1ccc(CN2CCCn3nc(C(=O)NCc4ccccc4Cl)cc3C2=O)cc1`, the Potency result was “inactive”.

Turning to `O=C(NC1CCCC1)C(c1ccco1)N(C(=O)c1ccco1)c1ccc(F)cc1` (stereo unspecified), the Potency result is “inactive”.

With `CCOC(=O)c1ccc(NC(=O)C2CC(=O)N(c3ccc(C(C)C)cc3)C2)cc1` (stereo unspecified), the Potency result was “inactive”.

Turning to `C#CCOCCOCCOCCNc1nc(N2CCN(C(=O)[C@H](CCC(=O)O)n3cc(C(N)CO)nn3)CC2)nc(N2CCN(C(=O)[C@H](Cc3ccc(O)cc3)n3cc(C(N)[C@H](C)CC)nn3)CC2)n1` (stereo partly specified), the Potency was 35.5 µM (active).

Turning to `C#CCOCCOCCOCCNc1nc(N2CCN(C(=O)C(Cc3ccc(O)cc3)n3cc(C(N)CC(C)C)nn3)CC2)nc(N2CCN(C(=O)C(Cc3ccc(O)cc3)n3cc(C(N)C(C)CC)nn3)CC2)n1` (stereo unspecified), the Potency entry was “inactive”.

As for `O=C(COC(=O)CCc1c[nH]c(=O)[nH]1)Nc1ccccc1Cl`, the Potency is 44.7 µM (active).

For `CCOC(=O)c1ccc(NC(=O)CCn2cnnn2)cc1`, the Potency was 89.1 µM (active).

As for `Cc1ccccc1-n1nc(C)c2cc(C(=O)NC3CC3)sc21`, the Potency entry was “inactive”.

As for `CCc1ccc(CN(C)Cc2nc(Cc3ccccc3)no2)nc1`, the Potency result is “inactive”.

`Cc1cc(C)c(NC(=O)CSc2nc3nccnc3c(=O)n2CCc2c[nH]c3ccccc23)c(C)c1`: the Potency entry is “inactive”.

For `COc1ccc(CCNC(=O)CCCn2c(=O)c3ccccc3n(Cc3ccc(F)cc3Cl)c2=O)cc1OC`, the Potency result is “inactive”.

In the case of `Cc1nc(-c2ccc(Cl)cc2)sc1C1(C)CC(c2ccccc2F)=NO1` (stereo unspecified), the Potency entry is “inactive”.

With `Cc1nnc(NC(=O)/C=C/c2ccco2)s1`, the Potency is 22.4 µM (active).

`COc1ccc(-c2nnc(NC(=O)CS(=O)(=O)c3ccc(Cl)cc3)o2)c(OC)c1`: the Potency entry is “inactive”.

`CCN1C(=O)[C@H]2[C@@H](c3ccc(-c4ccc(F)cc4)cc3)N[C@@](Cc3ccccc3)(C(=O)OC)[C@H]2C1=O`: the Potency result was “inactive”.

In the case of `O=C(NCc1ccccc1Cl)c1cccn1-c1nnc(N2CCCCC2)s1`, the Potency result is “inactive”.

Regarding `Cc1cccc(N(CC(=O)N2CCOCC2)S(C)(=O)=O)c1`, the Potency entry was “inactive”.

As for `Cc1c(C(=O)N(C)C)sc2c1c(=O)n(-c1ccc(F)cc1)c(=O)n2CC(=O)N(C)c1ccccc1`, the Potency result was “inactive”.

`Cc1noc2ncnc(NCc3ccccc3Cl)c12`: the Potency result was “inactive”.

`Cc1ccc(C)c(Cn2c(=O)n(CCC(=O)NCc3ccc4c(c3)OCO4)c(=O)c3sccc32)c1`: the Potency result was “inactive”.

As to `COc1ccc(CCNC(=O)c2c3c(nc4ccccc24)C(=O)N(C2CCCCC2)C3)cc1OC`, the Potency entry was “inactive”.

For the compound `Cc1cccc(C2CC(=O)Oc3c2c(=O)n(C)c2ccccc32)c1` (stereo unspecified), the Potency entry was “inactive”.

As for `Cc1cccc(C(=O)Nc2nnc(Cc3c[nH]c4ccccc34)s2)c1`, the Potency entry is “inactive”.

`CCc1ccccc1N1C(=O)CN(S(=O)(=O)CC)CC1(C)C(=O)NC1CCCCC1` (stereo unspecified): the Potency result is “inactive”.

Regarding `COc1cc(-c2nc(S(=O)(=O)c3ccc(Cl)cc3)c(N(C)C)o2)cc(OC)c1OC`, the Potency is 25.1 µM (active).

Take `C/C(CCC(=O)OC[C@H]1O[C@H](C#Cc2ccccc2)C=C[C@@H]1Oc1ccc(C)cc1)=N\OC[C@@H](O)[C@H]1O[C@@H]2OC(C)(C)O[C@@H]2[C@H]1O`: the Potency was 2.51 µM (active).

`Cc1cn(C)c(CC(=O)NCc2ccccc2)c1C(=O)O`: the Potency entry was “inactive”.

As to `CCN1CCC(N(Cc2ccc(F)cc2)C(=O)Nc2cc(C)ccc2C)CC1`, the Potency entry was “inactive”.

For the compound `O=C(Cn1c(=O)n(Cc2cccs2)c(=O)c2cccnc21)Nc1ccc(F)cc1`, the Potency result was “inactive”.

On to `COC(=O)c1cc(NC(=O)CN2CCC(C(N)=O)(N3CCCCC3)CC2)cc(C(=O)OC)c1`, for which the Potency result is “inactive”.

In the case of `Cc1cc(C)c2oc(C(=O)Nc3c(C(=O)Nc4ccccc4)oc4ccccc34)cc(=O)c2c1`, the Potency result is “inactive”.

Regarding `COc1ccc(C2CC(c3cccs3)=NN2C(=O)CSc2nncs2)cc1OC` (stereo unspecified), the Potency entry was “inactive”.

For `COc1ccc(OC)c(NC(=O)C2CCCN(S(=O)(=O)c3ccc4c(c3)CCCC(=O)N4)C2)c1` (stereo unspecified), the Potency entry was “inactive”.

For `COc1ccc(C(=O)Nc2ccc(-n3nncc3-c3ccccc3)cc2)cc1OC`, the Potency entry is “inactive”.

As for `CON(C)S(=O)(=O)c1ccc2c(c1)NC(=O)C1CCCN21` (stereo unspecified), the Potency was 12.6 µM (active).

Take `Cc1ccc(NN=Nc2nc3c([nH]2)c(=O)n(C)c(=O)n3C)cc1`: the Potency is 56.2 µM (active).

For the compound `Cc1ccc(C)c(N2CCN(C(c3ccccc3)c3nnc(-c4ccccc4)o3)CC2)c1` (stereo unspecified), the Potency result was “inactive”.

As for `CCN1CCN(c2cc(C)c3cc(NC(=O)c4cc(Cl)ccc4OC)ccc3n2)CC1`, the Potency result is “inactive”.

In the case of `COc1cccc(C(C(=O)NC2CCCC2)N(C(=O)c2ccco2)c2cccc(C(C)=O)c2)c1OC` (stereo unspecified), the Potency result is “inactive”.

For the compound `CCn1c(CNC(=O)c2ccc(OC)c(OC)c2)nnc1SCC(=O)Nc1ccccc1`, the Potency result is “inactive”.

Regarding `Cc1onc(-c2ccc(F)cc2F)c1C(=O)Nc1cccc(C(F)(F)F)c1`, the Potency result was “inactive”.

For `CCOc1ccc(-c2cc(C)n3nc(C(=O)Nc4ccc(C)c(C)c4)cc3n2)cc1`, the Potency entry was “inactive”.

For `Cc1nccn1CCCNC(=O)CC1C(=O)NCCN1Cc1ccc(Cl)c(F)c1` (stereo unspecified), the Potency entry was “inactive”.

As to `COc1ccc(N2CCN(C(c3cc4ccc(C)cc4[nH]c3=O)c3nnnn3C3CCCC3)CC2)cc1` (stereo unspecified), the Potency entry was “inactive”.

In the case of `Cc1ccccc1CNC(=O)CCc1cn(Cc2ccccc2C)c2ccccc12`, the Potency entry is “inactive”.

Take `Oc1c(CN2CCCC2)cc(COCc2ccccc2)c2cccnc12`: the Potency was 22.4 µM (active).

`Cc1ccc(C(=O)N2CC(=O)Nc3ccccc32)o1`: the Potency result was “inactive”.

For `Cn1c(SCC(=O)c2cccs2)nnc1-c1ccco1`, the Potency is 44.7 µM (active).

Regarding `CN1C(=O)c2ccccc2Sc2ccc(NC(=O)Cc3ccc(Cl)cc3)cc21`, the Potency result was “inactive”.

Turning to `COc1cccc(N(CC(=O)N2CCc3ccccc3C2)S(C)(=O)=O)c1`, the Potency result was “inactive”.
